Laboratory results published in PubChem BioAssay (NCATS).
The source made the active and inactive calls. Calls come from the whole dose curve; as a rule, active = well fitted curve in the direction sought with a large enough effect; inconclusive = small, poorly fitted or top-dose-only effect, or another doubt; inactive = no such curve, though single readings can be large or run the other way.

molecular target: Alpha-galactosidase (Coffea arabica) (UniProt Q42656); experiment: Counterscreen for Glucocerebrosidase Inhibitors: qHTS Assay for Coffee Bean alpha-Galactosidase at pH 4.5 (AID 957); settings: purified coffee bean alpha-galactosidase, fluorogenic substrate; series mostly up to 76.9 µM
Description: NIH Chemical Genomics Center [NCGC]
NIH Molecular Libraries Screening Centers Network [MLSCN]
PI Name: Zheng, Wei [NIH]
Alpha-galactosidase is a homodimeric glycoprotein that hydrolyzes the terminal alpha-galactosyl moieties from glycolipids and glycoproteins. Deficiency of this enzyme results in Fabry Disease with progressive accumulation of globotriaosylceramide and other glycosphingolipids in vascular endothelial cells that causes renal failure, myocardial infarction and stroke, and premature death in patients. It has reported that the improper folding and trafficking of alpha-galactosidase resulted from the genetic mutations may account for a significant numbers of Fabry patients. […] We optimized this coffee bean alpha-galactosidase assay in 1536-well plate format as a counter-screen assay for identifying the selective small molecule inhibitors of other lysosomal enzymes.
NCGC Assay Protocol Summary:
This is a fluorogenic enzyme assay with 4-Methylumbelliferyl alpha-D-galactopyranoside as the substrate and green coffee bean […] (from Sigma-Aldrich) as the enzyme preparation. Upon the hydrolysis of this fluorogenic substrate, the resulting product, […]. 4-Methyllumbelliferone, can be excited at 365 nm and emits at 440 nm which can be detected by a standard fluorescence plate reader. Data were normalized to the controls for basal activity (without enzyme) and 100% activity (with enzyme). In the AC50 values were determined from concentration-response data modeled with the standard Hill equation.
Assay buffer: 50 mM citric acid, 0.005% Tween-20, pH 4.5. (pH 5.9 is an optimal condition for this enzyme assay. This assay in pH 4.5 is used for comparison the inhibitor activities with the human alpha-galactosidase assay)
1536-well assay protocol for the coffee bean alpha-galactosidase:
(1) Add 2 ul/well of enzyme (2 nM final)
(2) Add 23 nL compounds in DMSO solution. The final titration was 0.7 nM to 77 uM.
(3) Add 1 ul of substrate (80 uM final)
(4) Incubate at room temperature for 20 min.
(5) Add 2 ul stop solution (1M NaOH and 1M Glycine mixture, pH 10)
(6) Detect the assay plate in a ViewLux plate reader (PerkinElmer) with Ex=365 nm and Em=440nm.
Keywords: Alpha-galactosidase, Fabry Disease, pharmacological chaperone, chaperone therapy, high throughput screening, alpha-galactosidase inhibitor, MLSMR, MLSCN, NIH Roadmap, qHTS and NCGC

Sequence of Alpha-galactosidase (Coffea arabica) (Q42656 whole entry, looked up): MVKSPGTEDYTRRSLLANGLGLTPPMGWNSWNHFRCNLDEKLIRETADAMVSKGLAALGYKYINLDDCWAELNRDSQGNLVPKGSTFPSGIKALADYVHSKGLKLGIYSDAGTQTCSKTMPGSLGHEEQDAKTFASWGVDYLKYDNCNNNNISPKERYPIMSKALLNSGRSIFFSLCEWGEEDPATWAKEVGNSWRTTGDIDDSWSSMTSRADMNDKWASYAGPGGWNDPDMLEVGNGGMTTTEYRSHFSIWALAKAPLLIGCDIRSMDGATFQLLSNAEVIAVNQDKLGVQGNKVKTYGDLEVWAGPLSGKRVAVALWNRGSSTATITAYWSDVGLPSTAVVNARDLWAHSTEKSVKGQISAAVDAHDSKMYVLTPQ

SMILES	outcome
C[C@]12CCC(=O)C=C1CC[C@@H]1[C@@H]2CC[C@@]2(C)[C@H]1CC[C@]2(O)C(=O)CO	inactive
O=C(c1ccc(F)cc1)C1CCN(CCn2c(=O)[nH]c3ccccc3c2=O)CC1	inactive
N[C@@H](Cc1c[nH]c2ccc(O)cc12)C(=O)O	inactive
Clc1ccc(Cn2c(CN3CCCC3)nc3ccccc32)cc1	inactive
C[N+](C)(C)CCOC(=O)CCC(=O)OCC[N+](C)(C)C	inactive
O=C(O)c1nn(Cc2ccc(Cl)cc2Cl)c2ccccc12	inactive
O=C1NCN(c2ccccc2)C12CCN(CCCC(c1ccc(F)cc1)c1ccc(F)cc1)CC2	inactive
c1ccc2nc(N3CCNCC3)ccc2c1	inactive
COc1ccccc1N1CCN(CCCNc2cc(=O)n(C)c(=O)n2C)CC1	inactive
CN1[C@@H]2CC[C@H]1CC(OC(=O)c1cc(Cl)cc(Cl)c1)C2 (stereo not given in full)	inactive
c1cnc(N2CCN(Cc3ccc4c(c3)OCO4)CC2)nc1	inactive
O=C(O)c1cccnc1Nc1cccc(C(F)(F)F)c1	inactive
NC(=O)CN1CCCC1=O	inactive
CC1=C(CC(=O)O)c2cc(F)ccc2/C1=C\c1ccc(S(C)=O)cc1 (stereo not given)	inactive
Brc1c(NC2=NCCN2)ccc2nccnc12	inactive
C(=C\c1ccccc1)/CN1CCN(C(c2ccccc2)c2ccccc2)CC1	inactive
Oc1cc(O)c2c(c1)O[C@H](c1ccc(O)c(O)c1)[C@H](O)C2	inactive
CCCCNc1cc(C(=O)O)cc(S(N)(=O)=O)c1Oc1ccccc1	inactive
O=C1N(c2ccccc2)c2ccccc2C1(Cc1ccncc1)Cc1ccncc1	inactive
COc1cc2c(cc1OC)-c1cc(=Nc3c(C)cc(C)cc3C)n(C)c(=O)n1CC2	inactive

SMILES	outcome
O=c1[nH]c2ccccc2n1CCCN1CCN(C(c2ccccc2)c2ccccc2)CC1	inactive
CCCCCCCCC(=O)NCc1ccc(O)c(OC)c1	inactive
CCc1cccc2c3c([nH]c12)C(CC)(CC(=O)O)OCC3 (stereo not given)	inactive
Nc1ccn([C@H]2CC[C@@H](CO)O2)c(=O)n1	inactive
CN(C)CCOC(c1ccccc1)c1ccccc1	inactive
CNC[C@H](O)c1ccc(O)c(O)c1	inactive
Oc1ccc(O)cc1	inactive
CCCCC1C(=O)N(c2ccccc2)N(c2ccccc2)C1=O	inactive
Cn1c(=O)c2c(ncn2C)n(C)c1=O	inactive
Cc1nc2sccn2c(=O)c1CCN1CCC(=C(c2ccc(F)cc2)c2ccc(F)cc2)CC1	inactive
Cn1cnc2c1c(=O)[nH]c(=O)n2C	inactive
CCNC(=O)N1CCN(CCCC(c2ccc(F)cc2)c2ccc(F)cc2)CC1	inactive
CCc1cccc(N(C)C(N)=Nc2cccc3ccccc23)c1	inactive
CCOC(=O)Nc1ccc(NCc2ccc(F)cc2)nc1N	inactive
COCC(=O)O[C@]1(CCN(C)CCCc2nc3ccccc3[nH]2)CCc2cc(F)ccc2[C@@H]1C(C)C	inactive
CCCn1cnc2c1c(=O)n(CCCCC(C)=O)c(=O)n2C	inactive
C#CCN(C)Cc1ccccc1	inactive
C[C@]12CC[C@@H]3c4ccc(O)cc4CC[C@H]3[C@@H]1CCC2=O	inactive
COC(=O)[C@@H](N)Cc1ccc(O)c(O)c1	inactive
CCN(CC)CC(=O)Nc1c(C)cccc1C	inactive
